Test results taken from PubChem BioAssay AID687001 (Broad Institute, 2013).
Measured potencies and affinities stand elsewhere. Active and inactive are the calls of the source.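 The calls were made as follows: active = signal-lowering compounds whose fitted half-maximal concentration is at or below twice the top tested dose in every run; inconclusive = runs disagree, flat 30 to 70% inhibition, or poor curve fit; inactive = the rest.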

Molecular target: Protein S100-A4 (Homo sapiens) (UniProt P26447)
Sequence (P26447 whole entry, looked up): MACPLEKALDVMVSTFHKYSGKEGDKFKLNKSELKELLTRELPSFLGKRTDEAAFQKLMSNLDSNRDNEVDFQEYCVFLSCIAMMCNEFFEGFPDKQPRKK
Assay: human S100A4 peptide interaction inhibition curves – biochemical, fluorescence polarization, cherry-picked hits, dose response (AID 687001)

SMILES	outcome
Cc1cccc(C)c1NC(=O)C1(C)CCC(=O)N1CCOc1ccccc1 (stereo not given)	inactive
CCCNC(=O)N1C[C@H](O)COC[C@@H]2O[C@H](CC(=O)N[C@H]3CCN(Cc4ccccc4)C3)CC[C@H]21	inactive
Cc1ccc([N+](=O)[O-])cc1N=Nc1c(C)[nH]n(C(N)=S)c1=O	inactive
CC=Cc1ccc2n(c1=O)C[C@@H]1N[C@H]2[C@H](C(=O)NC2CCCCC2)[C@H]1CO (mixture of isomers)	inactive
C[C@H]1CN([C@@H](C)CO)C(=O)c2cc(NC(=O)CCC(F)(F)F)ccc2O[C@@H]1CN(C)S(=O)(=O)c1cn(C)cn1	inactive
Cc1ccc(S(=O)(=O)Nc2ccccc2F)cc1C(=O)OC(C)C(=O)N1CCOCC1 (stereo not given)	inactive
Cc1nonc1NC(=O)CSc1nnc(N)s1	inactive
Cc1cc2ccccc2n1CCNC(=O)Cc1cccc2ccccc12	inactive
Cc1cc(C(=O)NC2CCCN(Cc3ccc(Cl)cc3)C2)n(C)n1 (stereo not given)	inactive
COc1ccc(NC(=O)CN(C)C(=O)c2ccc(N3CCCC3)c([N+](=O)[O-])c2)cc1	inactive
CCC(c1nc2ccccc2[nH]1)n1c(-c2cnccn2)nc2ccccc21 (stereo not given)	inactive
CC(=O)Nc1ccc(S(=O)(=O)c2ccc([N+](=O)[O-])cc2)cc1	inactive
CC(C)NC(=O)c1ccc(COc2cc(Cl)ccc2Cl)o1	inactive
COc1ccc(NC(=O)N(C)C[C@H]2OCCCC[C@@H](C)Oc3ccc(NC(=O)NC4CCCCC4)cc3C(=O)N([C@H](C)CO)C[C@@H]2C)cc1	inactive
S=c1[nH]nc(Nc2cccc3ccccc23)s1	inactive
